PubChem BioAssay (Tox21)
Where “and” joins values, the source holds several entries; their conditions need not be identical. Equal values may be shown once. Inconclusive results are not listed. A call without a number means that no potency is given here. A structure can be active in one record and inactive in another. Calls of active or inactive are those of the source. Calls follow the shape of the dose curve; as a rule, active = well fitted cell-killing curve with a large enough effect in the repeat runs; inconclusive = weak or mixed curves; inactive = no such curve, though single readings can be large or run the other way.
Potency is read from the fitted curve at half-maximal effect.

Test: qHTS assay to identify small molecule antagonists of the androgen receptor (AR) signaling pathway - cell viability counter screen (AID 743033; also: nearly all actives have a fitted effect of over 45% in size)
Conditions: AR-bla HEK293 viability, CellTiter-Glo luminescence, 16 h; series mostly up to 58.5 µM; activity change, negative = cytotoxicity: at the top concentration
From the text: National Center for Advancing Translational Sciences [NCATS]
NIH Chemical Genomics Center [NCGC]
U.S. Environmental Protection Agency [EPA]
National Institutes of Environmental Health Sciences [NIEHS]
National Toxicology Program [NTP]
U.S. Food and Drug Administration [FDA]
Androgen receptor (AR), a nuclear hormone receptor, plays a critical role in AR-dependent prostate cancer and other androgen related diseases. Endocrine disrupting chemicals (EDCs) and their interactions with steroid hormone receptors like AR may cause disruption of normal endocrine function as well as interfere with metabolic homeostasis, reproduction, developmental and behavioral functions. To identify the compounds that inhibit AR signaling, GeneBLAzer AR-UAS-bla-GripTite cell line (Invitrogen, Carlsbad, CA, USA) containing a beta-lactamase reporter gene under control of an Upstream Activator Sequence (UAS) stably integrated into HEK293 cells was used to screen the Tox21 10K compound library. The cytotoxicity of the Tox21 compound library against the AR-bla cell line was tested in parallel by measuring the cell viability using CellTiter-Glo assay in the same wells.
Tox21 Assay Protocol Summary:
AR-bla cells were dispensed at 2,000 cells/5 uL of assay medium per well into black wall/clear-bottom 1536-well plates using a Multidrop Combi (ThermoFisher Scientific, Waltham, MA) dispenser. After the assay plates were incubated at a 37C and 5% CO2 for 4 hr, 23 nL of compounds dissolved in DMSO, positive controls or DMSO only was transferred to the assay plate by a Pintool station (Kalypsys, San Diego, CA), followed by addition of 1 uL of agonist (R1881) in culture medium using a Bioraptr Flying Reagent Dispenser (FRD) workstation (Beckman Coulter, Indianapolis, IN, USA). The plates were incubated at a 37C and 5% CO2 for 16 h. After 1 uL of LiveBLAzerTM B/G FRET substrate was added using a Bioraptr FRD, the plates were incubated at room temperature for 2 h and fluorescence intensity was measured by an Envision plate reader (PerkinElmer, Shelton, CT). For cell viability readout that measures cytotoxicity, 4 ul/well of CellTiter-Glo reagent was added into the assay plates using a Bioraptr FRD. After 30 min incubation at room temperature, the luminescence intensity in the plates was measured using a ViewLux (PerkinElmer) plate reader.
In the case of CN(C)CCOC(C)(c1ccccc1)c1ccccn1 (stereo not given), the Potency is reported as “inactive”.
In the case of Cc1cc(C)nc(NS(=O)(=O)c2ccc(N)cc2)n1, the Potency is reported as “inactive”.
For Cn1c(=O)c2c(ncn2C)n(C)c1=O, the Potency was “inactive”.
In the case of CCCCNC(=O)NS(=O)(=O)c1ccc(C)cc1, the Potency is reported as “inactive”.
In the case of CCN(CC)C(=O)c1cccc(C)c1, the Potency is reported as “inactive”.
In the case of NS(=O)(=O)O, the Potency is reported as “inactive”.
With Nc1c(N=Nc2ccc(-c3ccc(N=Nc4cc(S(=O)(=O)O)c5ccccc5c4N)cc3)cc2)cc(S(=O)(=O)O)c2ccccc12 the Potency was “inactive”.
In the case of CN1[C@@H]2CC(OC(=O)[C@H](CO)c3ccccc3)C[C@H]1[C@@H]1O[C@@H]12 (stereo not given in full), the Potency is reported as “inactive”.
In the case of Cc1c(C(=O)O)c(O)cc2c1C(=O)c1c(O)c([C@@H]3O[C@H](CO)[C@@H](O)[C@H](O)[C@H]3O)c(O)c(O)c1C2=O, the Potency is reported as “inactive”.
For CN(C)C(=O)Nc1ccc(Cl)c(Cl)c1, the Potency was “inactive”.
For O=C1O[C@H]([C@@H](O)CO)C(O)=C1O, the Potency was “inactive”.
In the case of Cc1cn([C@H]2C=C[C@@H](CO)O2)c(=O)[nH]c1=O, the Potency is reported as “inactive”.
With O=C1c2c(O)cccc2Cc2cccc(O)c21 the Potency was “inactive”.
For CC(=O)CCC(=O)O, the Potency was “inactive”.
In the case of OC[C@H]1O[C@H](O[C@]2(CCl)O[C@H](CCl)[C@@H](O)[C@@H]2O)[C@H](O)[C@@H](O)[C@H]1Cl, the Potency is reported as “inactive”.
For CCCCC1(COC(=O)CCC(=O)O)C(=O)N(c2ccccc2)N(c2ccccc2)C1=O, the Potency was “inactive”.
For CN(C)C(=S)SC(=S)N(C)C, the Potency was 7.56 µM (active) and 1.42 µM (active) and 2.75 µM (active).
With CC(C)C(=O)Nc1ccc([N+](=O)[O-])c(C(F)(F)F)c1 the Potency was “inactive and 25.2 µM (active) and 49 µM (active)”.
In the case of C=C(C)C(=O)OCC(C)O (stereo not given), the Potency is reported as “inactive”.
With NC(CO)(CO)CO the Potency was “inactive”.
In the case of O=C(O)CC(O)C(=O)O (stereo not given), the Potency is reported as “inactive”.
With Nc1ccc([N+](=O)[O-])cc1O the “activity change, negative = cytotoxicity” value was 21.1% (inactive).
For CCCCC(CC)C(=O)O (stereo not given), the Potency was “inactive”.
In the case of NC(=O)c1cccnc1, the Potency is reported as “inactive”.
In the case of CCOC(N)=O, the Potency is reported as “inactive”.
For CCCCOC(=O)c1ccc(O)cc1, the Potency was “inactive”.
With CCCCCCCCCCCC[N+](C)(C)Cc1ccccc1 the Potency was 21.3 µM (active) and 19.1 µM (active) and 21.2 µM (active).
With CC/C(=C(\c1ccccc1)c1ccc(OCCN(C)C)cc1)c1ccccc1 the Potency was 13.9 µM (active) and 15.5 µM (active) and 11.1 µM (active).
For Nc1ccc(S(N)(=O)=O)cc1, the Potency was “inactive”.
For CN1CCC[C@H]1c1cccnc1, the Potency was “inactive”.
For O=c1[nH]cnc2c1ncn2[C@H]1CC[C@@H](CO)O1, the Potency was “inactive”.
In the case of F[B-](F)(F)F, the Potency is reported as “inactive”.
In the case of CCCCCCCCCCCCCCCC[N+](C)(C)Cc1ccccc1, the Potency is reported as 16.9 µM (active) and 17.9 µM (active) and 17.7 µM (active).
In the case of CCCC[P+](CCCC)(CCCC)CCCC, the Potency is reported as “inactive”.
For CNNCc1ccc(C(=O)NC(C)C)cc1, the Potency was “inactive”.
With COc1ccc(CN(CCN(C)C)c2ccccn2)cc1 the Potency was “inactive”.
With CN(N=O)C(=O)N[C@@H]1[C@@H](O)[C@H](O)[C@@H](CO)O[C@@H]1O the Potency was “inactive”.
For Cc1cccc(C)c1, the Potency was “inactive”.
For NS(=O)(=O)c1cc2c(cc1Cl)NCNS2(=O)=O, the Potency was “inactive”.
With Cc1cc(=O)oc2cc(O)ccc12 the Potency was “inactive”.
